Compound activity from PubChem.
POLK inh: qHTS for Inhibitors of Polymerase Kappa; DNA polymerase kappa (Homo sapiens), Q9UBT6; purified Pol kappa, fluorescent DNA synthesis assay, 10 min; Potency, µM (top dose mostly 107 µM), for the others: at the highest dose activity, negative = inhibition, actives largely listed as inhibitors; 400,000 compounds, 0.53% hits; AID 588579, 2011; also: potency is read from the fitted curve at half-maximal effect; % is scaled to controls: 0 for no effect and ±100 for the full control effect
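Kinetic fluorescence readout at 0 and 10 min followed reaction start with substrate at 50 nM final. Beforehand, enzyme (10 nM Pol kappa) stood 15 min with compound at room temperature; buffer-only wells were negative controls.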
Pol eta inh-1: qHTS for Inhibitors of Polymerase Eta. Potency, µM (top dose mostly 114 µM), without a hit: at the highest dose activity change, negative = inhibition, usual class: inhibitors. recombinant Pol eta, fluorescent DNA replication assay. 390,000 compounds, 1.2% hits; also: potency is read from the fitted curve at half-maximal effect; % is scaled to controls: 0 for no effect and ±100 for the full control effect
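Pol eta at 10 nM preincubated with compounds 15 min at room temperature; reaction started with fluorescent substrate (50 nM final) and read kinetically at 0 and 10 min.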
Pol beta inh: qHTS Assay for Inhibitors of DNA Polymerase Beta. P06746. Pol beta primer extension/strand displacement, fluorescence kinetic. Potency, µM (series often up to 114 µM), without a hit: at the top dose activity change, negative = inhibition, actives largely listed as inhibitors. 340,000 compounds, 1.3% hits; also: potency is read from the fitted curve at half-maximal effect; % is scaled to controls: 0 for no effect and ±100 for the full control effect
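Curves were derived by four-parameter Hill fits of normalized qHTS data. The kinetic fluorescent primer-extension read was taken at 0 and 10 min after 50 nM substrate, following a 15 min room-temperature preincubation of 10 nM enzyme with compounds.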
FEN1 inhibitor: qHTS Assay for the Inhibitors of Human Flap endonuclease 1 (FEN1). 390,000 compounds, 0.35% hits. AID 588795, 2011. Potency, µM (doses to about 114 µM), without a hit: at the top dose activity change, negative = inhibition, usual class: inhibitors. P39748. Recombinant FEN1 flap cleavage, fluorescence, 15 min; also: potency is read from the fitted curve at half-maximal effect; % is scaled to controls: 0 for no effect and ±100 for the full control effect; nearly all actives have a fitted effect of over 65% in size
Target sequence (P39748 whole entry, looked up): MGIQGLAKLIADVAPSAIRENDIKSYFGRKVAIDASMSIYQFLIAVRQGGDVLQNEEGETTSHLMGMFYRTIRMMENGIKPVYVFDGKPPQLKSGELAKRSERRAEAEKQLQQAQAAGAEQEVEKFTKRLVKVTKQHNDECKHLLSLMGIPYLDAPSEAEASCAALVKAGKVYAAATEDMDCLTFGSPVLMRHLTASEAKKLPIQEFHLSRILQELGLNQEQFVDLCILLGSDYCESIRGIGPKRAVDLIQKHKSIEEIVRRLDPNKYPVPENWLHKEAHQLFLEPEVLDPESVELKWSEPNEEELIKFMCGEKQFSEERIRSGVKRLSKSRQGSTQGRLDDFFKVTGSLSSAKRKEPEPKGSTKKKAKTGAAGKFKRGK
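Enzyme 10 nM, 15 min RT preincubation with compound; start with substrate 50 nM final; reads at 0 and 15 min; qHTS titration, four-parameter Hill fit.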
POLI inh: qHTS for Inhibitors of Polymerase Iota; DNA polymerase iota (Homo sapiens), Q9UNA4; Pol iota fluorescent replication assay, 10 min; Potency, µM (top dose mostly 115 µM), without a hit: at the top dose activity, negative = inhibition, hits mostly inhibitors; 390,000 compounds, 1% hits; AID 588590, 2011; also: potency is read from the fitted curve at half-maximal effect
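Pol iota at 10 nM preincubated 15 min with compounds at room temperature; reaction started with fluorescent substrate, 50 nM final. Fluorescence read kinetically at 0 and 10 min; buffer-only wells as negative control.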
WRN helicase inh-1: qHTS for Inhibitors of WRN Helicase. Potency, µM (titrated, usually from 114 µM), inactives show at the top dose activity change, negative = inhibition, most hits filed as inhibitors. 360,000 compounds, 0.46% hits. Bifunctional 3'-5' exonuclease/ATP-dependent helicase WRN (Homo sapiens), Q14191. WRN helicase unwinding, fluorescent forked duplex, kinetic. AID 651768, 2012; also: potency is read from the fitted curve at half-maximal effect; % is scaled to controls: 0 for no effect and ±100 for the full control effect; nearly all actives have a fitted effect of over 55% in size
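Kinetic red-fluorescence monitoring (525/598 nm) tracks WRN helicase activity after 100 nM fluorophore-quencher forked duplex and 2 mM ATP are added to 20 nM enzyme pretreated 15 min at room temperature with compound.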
Pol iota confirm: qHTS for Inhibitors of Polymerase Iota: Confirmatory Assay for Cherry-picked Compounds | shares compounds with POLK inh | Pol iota primer extension, TAMRA/BHQ fluorescence | Potency, µM, hits mostly inhibitors | 1,500 compounds, 77% hits | AID 720496, 2013; also: potency is read from the fitted curve at half-maximal effect
GALK inh confirm: Confirmation Assay for Inhibitors of Human Galactokinase (GALK); AID 2015, 2009; Potency, µM (series often up to 115 µM), without a hit: at the top dose activity, negative = inhibition, hits mostly inhibitors; shares compounds with Pol eta inh-1; 150 compounds, 70% hits; purified GALK, Kinase-Glo ATP depletion luminescence
Redox cycling: Confirmatory Assay for Inhibitors of Human Galactokinase (GALK): Phenol-HRP redox assay counterscreen. shares compounds with Pol eta inh-1. Phenol red-HRP H2O2 redox cycling, absorbance 600 nm. Potency, µM (highest dose often 115 µM), for the others: top-dose activity change, negative = H2O2 signal, usual class: inhibitors. 150 compounds, 40% hits. AID 2035, 2009
HEK293 tox: Secondary Assay for Inhibitors of Human Galactokinase (GALK): HEK-293 Cell Viability Assay | shares compounds with Pol eta inh-1 | HEK-293 viability, ATP luminescence (CellTiter-Glo), 24/48 h | 170 compounds, 10% hits | Potency, µM (series often up to 46.1 µM), for inactives: at the highest dose activity change, negative = cytotoxicity, actives largely listed as inhibitors | AID 2547, 2010; also: potency is read from the fitted curve at half-maximal effect; % is scaled to controls: 0 for no effect and ±100 for the full control effect
Pol eta inh-2: qHTS for Inhibitors of Polymerase Eta: Confirmatory Assay for Cherry-picked Compounds | Potency, µM, most hits filed as inhibitors | 2,600 compounds, 64% hits | Pol eta primer extension, TAMRA/BHQ fluorescence, 10 min | shares compounds with Pol eta inh-1; also: potency is read from the fitted curve at half-maximal effect
WRN helicase inh-2: qHTS for Inhibitors of WRN Helicase: Confirmatory Assay for Cherry-picked Compounds; WRN helicase DNA unwinding, fluorescence kinetic; AID 720497, 2013; shares compounds with WRN helicase inh-1; 610 compounds, 63% hits; Potency, µM (top dose mostly 57.1 µM), for the others: top-dose activity, negative = inhibition, most hits filed as inhibitors; also: potency is read from the fitted curve at half-maximal effect; nearly all actives have a fitted effect of over 65% in size
TO displacement: qHTS for Inhibitors of WRN Helicase: Thiazole Orange DNA Binding Counterscreen. shares compounds with WRN helicase inh-1. thiazole orange DNA binding displacement, fluorescence. Potency, µM (highest dose often 57.1 µM), for inactives: at the highest dose activity change, negative = inhibition, actives largely listed as inhibitors. 610 compounds, 10% hits;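 also: drop in dye fluorescence marks compound binding to DNA; potency is read from the fitted curve at half-maximal effect; % is scaled to controls: 0 for no effect and ±100 for the full control effect; nearly all actives have a fitted effect of over 60% in size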
BLM helicase inh: qHTS for Inhibitors of WRN Helicase: BLM Helicase Counterscreen for WRN Inhibitors | AID 720503, 2013 | Recombinant BLM helicase DNA unwinding, red fluorescence | 610 compounds, 60% hits | shares compounds with WRN helicase inh-1 | Potency, µM (highest dose often 57.1 µM), inactives show top-dose activity change, negative = inhibition, hits mostly inhibitors; also: potency is read from the fitted curve at half-maximal effect; nearly all actives have a fitted effect of over 60% in size
The depositor's hits bear a star; ? = inconclusive; · = not tested or not shown; [ ] = remark or other dose. The list is not random: actives were taken first. Their share in the collection is about 2.4%. Calls follow the shape of the dose curve; as a rule, active = well fitted curve in the direction sought with a large enough effect; inconclusive = small, poorly fitted or top-dose-only effect, or another doubt; inactive = no such curve, though single readings can be large; an effect the other way counts as inactive or inconclusive.

SMILES	POLK inh	Pol eta inh-1	Pol beta inh	FEN1 inhibitor	POLI inh	WRN helicase inh-1	Pol eta inh-2	others
CCCCCCNC(=O)c1cc(-c2ccco2)nc2ccccc12	50µM*	13µM*	7.9µM*	-8%	?	40µM*	30*	Pol iota confirm=27*;WRN helicase inh-2=?;TO displacement=-23%;BLM helicase inh=17µM*
CC(=O)Nc1ccc(NC(=O)C(C)OC(=O)C(C)SCC(=O)Nc2ccc(F)cc2)cc1 (centres undefined)	-9%	-1%	·	-14%	21%	-6%	·
CCCn1c2ccccc2c2nc3ccccc3nc21	-6%	-14%	?	?	15%	0%[57.1 µM]	·
Cc1cc(O)c(Oc2cc(C)cc(O)c2O)c(O)c1	22µM*	22µM*	3.5µM*	50µM*	40µM*	28µM*	38*	WRN helicase inh-2=19µM*;TO displacement=-7%;BLM helicase inh=22µM*
O=C(c1ccco1)N(c1ccccn1)c1ccccn1	2%	-9%	26%	1%	0%	-10%	·
Cc1nc2ccccn2c1C(=O)N/N=C/c1ccc([N+](=O)[O-])o1	50µM*	7.9µM*	32µM*	?	11µM*	?	34*	Pol iota confirm=60*
CCCC(=O)NC1=C(Cl)C(=O)c2ccccc2C1=O	-6%	?	·	-33%	6.3µM*	25µM*	·	Pol iota confirm=67*;WRN helicase inh-2=-17%;TO displacement=4.8µM*;BLM helicase inh=24µM*
NC(=O)c1ccc(NC(=O)COC(=O)c2ccc(Cl)nc2)cc1	-13%	-1%	·	-9%	-10%	-3%	·
CC1(C)CC(=O)c2sc(NC(=O)Cc3cccs3)nc2C1	-15%	14%	-25%	-4%	-2%	-8%	·
CN(C)CCCNc1nc(N)c([N+](=O)[O-])c(NCCO)n1	9%	-14%	12%	-1%	30%	2%	·
CC(=O)c1c(C)[nH]c(C(=O)COC(=O)c2cccnc2Cl)c1C	-17%	-12%	·	-2%	-4%	-17%	·
COc1cc2nc(N3CCCN(C)CC3)nc(NC3CCCCC3)c2cc1OC	-2%	·	·	?	14%	·	·
O=C(CCCN1C(=O)/C(=C\c2ccco2)SC1=S)Nc1ccc(O)cc1C(=O)O	22µM*	4.5µM*	?	50µM*	8.9µM*	16µM*	27*	Pol iota confirm=34*;WRN helicase inh-2=7.6µM*;TO displacement=?;BLM helicase inh=22µM*
O=C1Nc2ccccc2/C1=N\N=C\c1ccc(O)c(O)c1	5.6µM*	3.2µM*	4.5µM*	13µM*	2.2µM*	32µM*	17*	Pol iota confirm=?;WRN helicase inh-2=6.8µM*;TO displacement=?;BLM helicase inh=6.8µM*
C[n+]1cccc2cccc([O-])c21	?	22µM*	28µM*	?	1.6µM*	-15%[11.6 µM]	43*	Pol iota confirm=24*;GALK inh confirm=24µM*;Redox cycling=12µM*;HEK293 tox=5%
O=C(O)c1ccc(-n2cccc2/C=C2\SC(=O)N(Cc3cccc(Cl)c3)C2=O)cc1	·	·	·	·	·	·	30*	Pol iota confirm=?;WRN helicase inh-2=19µM*;TO displacement=-18%;BLM helicase inh=14µM*
COc1cccc(Nc2ccccc2C(=O)O)c1	-9%	-1%	-6%	-1%	51%	-17%	·
COC(=O)CCC(=O)N1CCCC(CNS(=O)(=O)c2ccc(OC)cc2)C1 (centres undefined)	3%	-22%	18%	-1%	14%	0%	·
O=C(c1ccc(CNc2c(N3CCCC3)c(=O)c2=O)cc1)N1CCc2ccccc2C1	-1%	-9%	9%	-3%	0%	4%	·
COc1ccc(NC(=S)Nc2ccc3nc(C)c(C)nc3c2)cc1	-2%	-17%	4%	3%	33%	2%	·
